Consider 16 compounds from PubChem BioAssay (NCATS).

Holding throughout (assay): Cytotoxic Profiling of Annotated Libraries Using Quantitative High-Throughput Screening (AID 1296008); also: nearly all actives have a fitted effect of over 60% in size
Common to all, as to settings: Five cell lines viability, CellTiter-Glo ATP luminescence, 48-72 h; max response: stronger effect = lower value

In one test the test system is CRL-7250. Put shortly:
(§1)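 Cells exposed to compounds for 48 or 72 hr at 37 degrees Celsius. Viability read as ATP-coupled luminescence with CellTiter-Glo after 10 min at room temperature.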

Another test concerns HEK293. Put shortly: as §1
In the next test the test system is HaCat. Put shortly:
as §1

The subject of a further test is KB-3-1. Put shortly:
as §1

A further test deals with NIH3T3. The gist of the method: as §1

Records with an inconclusive call do not appear. A number with no mark means an inactive call. Calls of active or inactive are those of the source. Calls follow the shape of the dose curve; as a rule, active = well fitted inhibition curve with a large enough effect; inconclusive = small, poorly fitted or top-dose-only effect; inactive = flat fitted curve, though single readings scatter.
% is scaled to controls: 0 for no effect and ±100 for the full control effect; potency is read from the fitted curve at half-maximal effect.

For the compound `CCOC(=O)Nc1cc(-c2ccc(C)c(NS(C)(=O)=O)c2)nn2c(C)nnc12`, the Potency in the test on CRL-7250 was 7.31 µM (active); with HEK293, 4.11 µM (active); in the test with HaCat, 651 nM (active); in the test with KB-3-1 it was 10.3 µM (active); in the test with NIH3T3, 9.2 µM (active).
`CC(C(O)/C=C/C(C)(C)O)C1CCC2(C)C3C(=O)C=C4C(CCC(O)C4(C)C)C3(C)CCC12C` (stereo not given): the max response in the test on CRL-7250 is -0.192%; in the test on HEK293, -3.03%; with HaCat it was -4.33%; in the test with NIH3T3 it was 4.41%. Besides, the compound was called inactive in the test on KB-3-1.
With `C/C(=C\CCC1(C)C2CCC(C2)C1(C)O)C(=O)O` (stereo not given), the call with CRL-7250 and in the test with KB-3-1 was inactive. In addition, the results for the max response in the test with HEK293, with HaCat and with NIH3T3 were -6.56%, 0.481% and 3.29%, respectively.
Consider `C=C[C@H]1[C@H](O[C@@H]2O[C@H](CO)[C@@H](O)[C@H](O)[C@H]2O)OC=C(C(=O)OC)[C@H]1CC(=O)O`, for which the max response in the test with CRL-7250 was -13.3%; in the test on HEK293 it was 3.67%; with HaCat it was -3.58%; with KB-3-1 it was -3%; with NIH3T3 it was -8.69%.
`COc1cc(C2Oc3c(OC)cc(CCCO)cc3C2CO)ccc1O[C@H]1O[C@H](C)[C@@H](O)[C@H](O)[C@@H]1O` (stereo not given in full): the compound was classed as inactive in the test on CRL-7250. The max response is -0.663% in the test with HEK293, -14.3% with HaCat, -4.42% with KB-3-1 and 2.77% in the test on NIH3T3.
As to `CC(=O)O[C@@H]1[C@@H](CO)O[C@@](CO)(O[C@H]2O[C@H](COC(=O)/C=C/c3ccccc3)[C@@H](O)[C@H](O)[C@H]2O)[C@H]1O`, the max response is -0.112% with CRL-7250, 0.799% in the test on HEK293, -9.37% with HaCat and 1.35% in the test with NIH3T3. The outcome in the test on KB-3-1 was inactive.
The corresponding values for `CC1(C)CC[C@]2(C(=O)O[C@@H]3O[C@H](CO)[C@@H](O)[C@H](O)[C@H]3O)CC[C@]3(C)C(=CCC4[C@@]5(C)C[C@@H](O)[C@H](O)[C@@](C)(CO)C5CC[C@]43C)C2[C@@H]1O` (stereo not given in full) are 1.08%, -3.93%, -9.78%, 2.98% and “inactive”.
As for `CON(C)C(=O)[C@H](O)[C@H](Cc1ccccc1)NC(=O)c1cc2cc(Cl)ccc2[nH]1`, in the test with CRL-7250, the result was inactive. The max response was -8.5% in the test with HEK293, -24.4% in the test with HaCat, 5.78% in the test with KB-3-1 and -9.74% in the test on NIH3T3.
As for `CC(C)CC(=O)O[C@@H]1OC=C(CO[C@@H]2O[C@H](CO)[C@@H](O)[C@H](O)[C@H]2O)[C@H]2[C@@H]3O[C@H]3[C@@](O)(CO)[C@@H]12`, the max response in the test on CRL-7250 was -0.109%; in the test on HEK293 it was -8.14%; in the test on HaCat it was 1.46%; with KB-3-1, 6.77%; in the test with NIH3T3, 2.35%.
In the case of `CC(C)(C)c1ccc(S(=O)(=O)Nc2ccc(Cl)cc2C(=O)c2cc[n+]([O-])cc2)cc1`, the max response in the test with CRL-7250 is -19.6%; in the test with HEK293 it was -2.23%; in the test on HaCat it was -10.2%; in the test on NIH3T3 it was -1.11%. Besides, the result in the test on KB-3-1 was inactive.
Take `C=C(C(=O)O)C1CC2=C(C)CCCC2(C)C[C@@H]1O` (stereo not given in full): the result with CRL-7250 and with KB-3-1 was inactive. Moreover, the max response is -3% in the test on HEK293, 0.301% in the test on HaCat and 4.2% in the test on NIH3T3.
Take `CC1(C(=O)O)CCCC2(C)C3=CCC4CC3(CCC12)CC4CO` (stereo not given): the max response is -23% in the test with CRL-7250; -3.78% in the test on HEK293; 2.08% in the test with HaCat; 2.22% with KB-3-1; -1.37% with NIH3T3.
On to `CN(C)C/C=C/C(=O)Nc1cccc(C(=O)Nc2cccc(Nc3ncc(Cl)c(-c4c[nH]c5ccccc45)n3)c2)c1`, for which the Potency in the test on CRL-7250 was 0.259 µM (active); in the test with HEK293, 0.58 µM (active); in the test with HaCat it was 4610 nM (active); with KB-3-1 it was 1.03 µM (active); in the test on NIH3T3, 4.11 µM (active).
For `CC(C)c1cc2c(c(O)c1O)[C@@]13CCCC(C)(C)[C@@H]1[C@H](OC3=O)C2=O`, the max response was 0.881% in the test on CRL-7250; -6.57% with HEK293; -2.13% in the test with HaCat; -17.1% in the test on KB-3-1; 3.28% in the test on NIH3T3.
In the case of `COc1c2c(c(C)c3c1C(=O)OC3)OC1(C)CC(O)C(C(C)(C)O)C(C)(CCC(=O)O)C1C2` (stereo not given), the outcome in the test with CRL-7250 and in the test on KB-3-1 was inactive. For the same compound, the max response in the test with HEK293 is -5.2%; with HaCat, -1.29%; with NIH3T3, 0.542%.
Turning to `COc1ccccc1Oc1ccc(N(Cc2cccnc2)S(=O)(=O)CC(F)(F)F)cc1`, the max response in the test with CRL-7250 was -7.01%; with HEK293, 4.88%; in the test with HaCat it was 0.0707%; in the test with KB-3-1, -5.75%; in the test with NIH3T3 it was -1.58%.
